phage Ecoli inh: E. coli growth loss with phage present. growth absorbance. inhibition, % at 11.9 µM. hit rate 0.26% among 360,000; in the data active means inhibition above about 11%
AddAB inh: less growth of phage-infected E. coli with AddAB | inhibition, % at 11.9 µM | E. coli expressing H. pylori AddAB, absorbance growth | hit rate 0.29% among 330,000; in the data active means inhibition above about 12%
Tat export inh: blocks Tat-dependent protein export in E. coli | E. coli MC4100 TorA-mCherry Tat export, fluorescence | inhibition, % at 10 µM | hit rate 0.036% among 340,000;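 active means mean replicate inhibition at least 50% and at least half of replicates individually reaching 50%; inconclusive means only one of the two criteria met; inactive means neither criterion met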;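 further: exported cargo escapes ClpAP degradation while cytoplasmic cargo is degraded and loses fluorescence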
E coli growth-1: inhibitors of Escherichia coli growth. OD600 absorbance (no concentration beside the values). AID 1053175. OD600, 23 h; hits give low values. hit rate 0.21% among 330,000;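 active means OD600 absorbance below the run mean of sample wells minus 3.6 SD, in any replicate, cut at about 0.56 in these data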
E coli growth-2: reduces bacterial viability in AddAB counter-screen. E. coli V3065 growth, OD600 absorbance, 18 h. inhibition, % at 11.9 µM. hit rate 0.27% among 330,000. AID 449728;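 active means inhibition above the campaign's mean inhibition across all tested compounds plus 3 SD, cut at about 9.9% in these data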;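 further: uninfected addAB+ strain grown without phage in ampicillin broth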
AddAB conf: confirmation screen: growth loss of phage-infected E. coli expressing H. pylori AddAB | hit rate 64% among 880 | shares compounds with AddAB inh | E. coli V3065 expressing H. pylori AddAB, T4 phage, OD; T4 phage with gene 2 nonsense mutations | AID 488942 | inhibition, % at 11.9 µM;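 active means mean inhibition above a set limit taken from the earlier primary screen, cut at about 13% in these data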;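 further: higher means less bacterial growth since AddAB block lets phage replicate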
RecBCD counter: reduces growth of phage-infected RecBCD+ E. coli, AddAB inhibitor counter-screen | hit rate 73% among 880 | inhibition, % at 11.9 µM | shares compounds with AddAB inh | E. coli V66 + mutant T4 phage, OD growth;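 active means mean inhibition above the mean of solvent-only control wells plus 3 SD, cut at about 4% in these data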;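 further: optical density read after an 18 h incubation at 37 °C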
Bact viability: reduces bacterial viability, AddAB inhibitor counter-screen | hit rate 35% among 880 | AID 488956 | absorbance (AddAB counterscreen) | inhibition, % at 11.9 µM | shares compounds with AddAB inh; in the data active means inhibition above about 25%
Large screens that a line does not name were inactive (follow-up assays come after a bar, where shown). An excerpt weighted towards active compounds, which were near 0.51% of everything screened.

COC(=O)[C@@]12CCCN1C(c1ccc(-c3ccc(Cl)c(Cl)c3)c(OC)c1)C1C(=O)N(C)C(=O)C12 (some centres undefined)	none (no result: phage Ecoli inh, AddAB inh, Tat export inh, E coli growth-2)
CC(C)NC(=S)Nc1ccc(S(=O)(=O)Nc2ncccn2)cc1	none
CC(NC(=O)CN1CCOCC1)c1ccc(F)cc1 (centres undefined)	AddAB inh 15, E coli growth-2 16 | AddAB conf inactive | RecBCD counter inactive | Bact viability inactive
COc1ccccc1Nc1nc(Cl)nc(NC(C)(C)C)n1	AddAB inh 96, E coli growth-2 79 | AddAB conf inactive | RecBCD counter inactive | Bact viability inactive
O=c1c2ccccc2[nH]c2ccccc12	AddAB inh 14 | AddAB conf inactive | RecBCD counter 4.8 | Bact viability inactive
O=C1C=C(c2cccc(Br)c2)CC(c2ccc(Cl)cc2)C1 (centres undefined)	none (no result: phage Ecoli inh, AddAB inh, Tat export inh, E coli growth-2)
O=C(NN=C1CC(=NNC(=O)c2ccncc2)c2ccccc21)c1ccncc1	none (no result: phage Ecoli inh, AddAB inh, Tat export inh, E coli growth-2)
CCN(CC)CCNC(=O)c1cn(CC)c2cc(N3CCN(C(=O)c4ccco4)CC3)c(F)cc2c1=O	AddAB inh 68, E coli growth-1 0.074, E coli growth-2 65 | AddAB conf 98 | RecBCD counter 6.6 | Bact viability 89
CC1(C(=O)N/N=C/c2ccc([N+](=O)[O-])o2)CC1(Br)Br (centres undefined)	none (no result: E coli growth-1)
COc1ccc(C=NNc2ccc(C(F)(F)F)cc2[N+](=O)[O-])cc1	none (no result: phage Ecoli inh, AddAB inh, Tat export inh, E coli growth-2)
Cc1cc2ccccn2c1C(=O)c1ccc([N+](=O)[O-])o1	phage Ecoli inh 11.9, AddAB inh 39.9, E coli growth-2 19.6 | AddAB conf 94.5 | RecBCD counter 8.4 | Bact viability 40.1
COc1c(O)c(O)c2oc(-c3ccccc3)cc(=O)c2c1OC	AddAB inh 16 | AddAB conf 14 | RecBCD counter 9.2 | Bact viability inactive
O=C(NCc1ccco1)C1CCN(S(=O)(=O)c2ccccc2C(F)(F)F)CC1	none
CNC(=S)NN=Cc1ccc(OCC(=O)Nc2c(C)cc(C)cc2C)c(OC)c1	none (no result: phage Ecoli inh, AddAB inh, Tat export inh, E coli growth-2)
CCn1cc(C(=O)NCCC(C)C)c(=O)c2cc(F)c(N3CCN(C(=O)c4ccco4)CC3)cc21	AddAB inh 26, E coli growth-1 0.15, E coli growth-2 16 | AddAB conf 99 | RecBCD counter inactive | Bact viability 36
O=C(NCCCNCCCNC(=O)c1ccc(/C=N/O)nc1)c1ccc(/C=N/O)nc1	AddAB inh 19, E coli growth-2 12 (no result: E coli growth-1) | AddAB conf inactive | RecBCD counter inactive | Bact viability inactive
COc1ccc2oc(=O)c(C(C)=NNc3nc(-c4cc(C)ccc4C)cs3)cc2c1	none (no result: phage Ecoli inh, AddAB inh, Tat export inh, E coli growth-2)
C(C#CCCCCCCCCC[n+]1ccccc1)#CCCCCCCCCC[n+]1ccccc1	AddAB inh 101, Tat export inh 82, E coli growth-1 0.064, E coli growth-2 102 (no result: phage Ecoli inh) | AddAB conf 100 | RecBCD counter 100 | Bact viability 101
Cc1ccc2c(c1)n([O-])c1c([n+]2=O)CCCC1	none
Cc1ccc(OCc2cc(C(=O)NCc3cn4ccccc4n3)no2)cc1C	none
COc1cc(C=C2SC(=O)N(Cc3ccccc3Cl)C2=O)ccc1OCc1ccncc1	none (no result: phage Ecoli inh, AddAB inh, Tat export inh, E coli growth-2)
CC1=C(C(=O)OCC2CCCO2)C(c2coc3ccc(C)cc3c2=O)C2=C(CCCC2=O)N1 (centres undefined)	AddAB inh 99, E coli growth-2 91 | AddAB conf inactive | RecBCD counter inactive | Bact viability inactive
O=C(CSc1ncccn1)NC(=O)Nc1ccc2c(c1)OCCO2	AddAB inh 12 | AddAB conf inactive | RecBCD counter 6.4 | Bact viability inactive
O=C(NNC(=O)C1CCN(S(=O)(=O)c2c(Cl)cccc2Cl)CC1)c1ccccc1O	AddAB inh 13 | AddAB conf inactive | RecBCD counter 6.2 | Bact viability inactive
Cc1ccc2nc(/C(C#N)=C\c3ccc([N+](=O)[O-])o3)[nH]c2c1	AddAB inh 43, E coli growth-2 10 | AddAB conf 67 | RecBCD counter 5.2 | Bact viability inactive
O=S(=O)(Nc1nccs1)c1ccc(Br)cc1	none
Cc1ccc(C2=NS(=O)(=O)N(C)C(C(=O)NCc3ccco3)=C2)cc1	AddAB inh 25.6 | AddAB conf inactive | RecBCD counter inactive | Bact viability inactive
Cn1c(-c2ccc3c(c2)OCO3)cnc1NCc1ccccc1	none
CCC(C)C1NC(=O)c2cc([N+](=O)[O-])cc(I)c2SCC(C(N)=O)NC(=O)C(CCCCN)NC1=O (centres undefined)	none (no result: phage Ecoli inh, AddAB inh, Tat export inh, E coli growth-2)
O=c1c2ccccc2[nH]c2ccc(F)cc12	AddAB inh 14, E coli growth-2 10 | AddAB conf inactive | RecBCD counter 8.8 | Bact viability inactive
COc1ccc(S(=O)(=O)NN=Cc2ccc3c(c2)OCO3)c(OC)c1	none (no result: phage Ecoli inh, AddAB inh, Tat export inh, E coli growth-2)
O=C(Nc1cccc(NC(=O)c2ccccc2Cl)c1)c1ccc([N+](=O)[O-])o1	AddAB inh 13.5, E coli growth-2 10.7 (no result: E coli growth-1) | AddAB conf 83.8 | RecBCD counter 5.5 | Bact viability inactive
COC(=O)c1cc(=O)n(CCc2ccccc2)c(=Nc2ccc(F)cc2)s1	AddAB inh 99.2, E coli growth-2 98.5 | AddAB conf inactive | RecBCD counter inactive | Bact viability inactive
O=C(NCC1CCCO1)C(=Cc1ccco1)NC(=O)c1ccccc1 (centres undefined)	none (no result: phage Ecoli inh, AddAB inh, Tat export inh, E coli growth-2)
Cc1cc(C(F)(F)F)n2ncc(C(=O)O)c2n1	AddAB inh 17 | AddAB conf inactive | RecBCD counter inactive | Bact viability inactive
CCC(=O)N1CCN(c2ccc(Cl)cc2NC(=O)c2ccc([N+](=O)[O-])o2)CC1	none
CCOc1ccc(OCC(=O)Nc2ccccc2C(F)(F)F)cc1	none
O=c1cc(CSc2nnc(Nc3ccccc3)s2)nc2sccn12	none
CC1CN(C(C)CO)C(=O)c2cccc(NS(=O)(=O)c3ccccc3)c2OC1CN(C)C (centres undefined)	none (no result: phage Ecoli inh, AddAB inh, Tat export inh, E coli growth-2)
COc1c2ccc(OCCC(C)=CC(=O)C=C(C)C)cc2nc2occc12	none (no result: phage Ecoli inh, AddAB inh, Tat export inh, E coli growth-2)
CN1CCN(c2ccc(-c3ccc4ccccc4n3)cc2)CC1	none (no result: AddAB inh, E coli growth-2)
O=C(NNC(=O)C1CCN(S(=O)(=O)c2ccccc2C(F)(F)F)CC1)c1ccccc1O	AddAB inh 14 | AddAB conf 13 | RecBCD counter 8.8 | Bact viability inactive
CO[C@@]12[C@H](COC(N)=O)C3=C(C(=O)C(C)=C(N)C3=O)N1C[C@@H]1N[C@@H]12	AddAB inh 15.1, E coli growth-2 13.9 (no result: E coli growth-1) | AddAB conf 76.9 | RecBCD counter 16.4 | Bact viability 69.8
COc1ccc(NC(=O)CSc2ccc(-c3cccnc3)nn2)cc1	none
